According to PubChem BioAssay AID1159580 (chemical genetic matrix, 2015):
In all, about 5,500 compounds went through this assay and about 2,000 (36%) were called active. Not shown: some 18% with an inconclusive outcome. No stated cut-off is given here; in the data, active means normalized growth mostly below about 0.91 (no sharp cut-off); inconclusive means no clear call, values can overlap the other calls; inactive means mostly above about 0.92. This is one part of the list.

Experiment: chemical genetic growth profiling, strain panel (AID 1159580);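 further: tested at 20 µM; growth read once vehicle control cultures reached saturation at 30 °C; 1 = growth at the plate median or of vehicle wells; lower values mean less growth of the strain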
Conditions: S. cerevisiae deletion strains, growth OD

Measured: normalized growth

O=C(O)CS
inactive: locus YHR030C, strain SLT2, active compounds read low 1.05 | locus YHR079C, strain IRE1, active compounds read low 1.02 | locus YJL095W, strain BCK1, active compounds read low 1.04 | locus YJR066W, strain TOR1, active compounds read low 0.941 | locus YLR113W, strain HOG1, active compounds read low 1.07 | locus YNL183C, strain NPR1, active compounds read low 1.02 | locus YOR231W, strain MKK1, active compounds read low 1.08 | locus YPL256C, strain CLN2, active compounds read low 1.05
